Screening data from PubChem BioAssay.
DT40 TDP1 no CPT: qHTS for Inhibitors of human tyrosyl-DNA phosphodiesterase 1 (TDP1): qHTS in cells in absence of CPT. DT40 Tdp1-/- hTDP1 cells, no CPT, ATP luminescence, 48 h. Potency, µM (doses to about 46.2 µM), for the others: top-dose activity change, negative = growth inhibition, hits mostly inhibitors. 420,000 compounds, 15% hits. AID 686978, 2013; further: nearly all actives have a fitted effect of over 55% in size
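Seeded 400 DT40-hTDP1 cells/well (vehicle DMSO, no 20 nM CPT); pinned compounds; ≥48 hr at 37 °C; CellTiter-Glo luminescence as viability measure.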
KB-V1 cytotox: KB-V1 MDR subline cytotoxicity; 400,000 compounds, 3.4% hits; Potency, µM (titrated, usually from 46.1 µM), hits mostly cytotoxic; KB-V1 MDR cells viability, CellTiter-Glo, 72 h; further: nearly all actives have a fitted effect of over 60% in size
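Cytotoxicity toward P-gp-expressing KB-V1 cells was determined as loss of CellTiter-Glo luminescence after 72 h at 37 degrees C. Compounds were tested in quantitative HTS format across a concentration range, with curves fitted to normalized data.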
HT1080 IDH1KD tx: kills HT-1080 cells with IDH1 knockdown | Potency, µM (highest dose often 46.1 µM), inactives show at the top dose activity, negative = toxicity, usual class: cytotoxic | HT-1080 IDH1 knockdown viability, ATP luminescence, 48 h | AID 686971 | 360,000 compounds, 2% hits;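 further: 0% = DMSO wells and -100% = cell-free medium wells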
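Luminescent ATP read-out (CellTiter-Glo, 10 min at room temperature) after 48 h compound exposure at 37 °C gave viability of IDH1-knockdown HT-1080 cells. Activity was normalised to DMSO and cell-free wells, then fitted as concentration-response curves.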
KB-3-1 tox: kills parental KB-3-1 adenocarcinoma cells | KB-3-1 viability, CellTiter-Glo ATP luminescence, 72 h | Potency, µM (top dose mostly 46.1 µM), usual class: cytotoxic | 400,000 compounds, 1.4% hits | AID 1347075; further: nearly all actives have a fitted effect of over 60% in size
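Multi-concentration cytotoxicity screen in KB-3-1 cells grown in DMEM lacking phenol red with 10% FBS. After 72 h at 37 °C with compound, ATP-dependent luminescence was recorded.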
HT1080NT lethal: kills 2HG-producing HT-1080-NT fibrosarcoma cells; HT-1080-NT fibrosarcoma viability, CellTiter-Glo ATP luminescence, 48 h; Potency, µM (highest dose often 46.1 µM), for the others: at the top dose activity, negative = less viability, usual class: cytotoxic; 360,000 compounds, 1.6% hits; AID 686970;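 further: NT is the 2HG producing partner of a matched IDH1 knockdown line; 0% = DMSO-treated cells and -100% = media-only wells without cells; nearly all actives have a fitted effect of over 55% in size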
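750 cells/well, RPMI + 5% FBS; 2 h settle, compound pin-transfer, 48 h at 37 degrees C. CellTiter-Glo 10 min RT, luminescence. Normalized to DMSO and media-only wells.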
DT40 TDP1 CPT: growth inhibition of DT40 Tdp1-/-;hTDP1 cells with camptothecin (screen for TDP1 inhibitors). chicken DT40 Tdp1-/-;hTDP1 cells + 20 nM CPT, ATP luminescence, 48 h. Potency, µM (titrated, usually from 46.2 µM), without a hit: at the highest dose activity change, negative = growth inhibition, hits mostly inhibitors. 420,000 compounds, 12% hits; further: nearly all actives have a fitted effect of over 55% in size
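Chicken DT40 Tdp1-/- cells stably complemented with human TDP1 were seeded at 400 cells/well in medium containing 20 nM camptothecin, exposed to pin-transferred compounds, and grown at 37 °C for at least 48 hr. Viability was read as ATP luminescence.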
Starred values were filed as active, the others as inactive; i = inactive; ? = inconclusive; · = no result shown; [ ] = dose if it differs, or a comment. An excerpt weighted towards active compounds, which were near 19% of everything screened. The call rests on the fitted dose curve; in most records, active means well fitted curve in the direction sought with a large enough effect; inconclusive means small, poorly fitted or top-dose-only effect, or another doubt; inactive means no such curve, though single readings can be large; an effect the other way counts as inactive or inconclusive. Unless noted, on the % scale 0 is the no-effect control and ±100 the full control effect; potency means the concentration at half of the fitted maximal effect.

SMILES | DT40 TDP1 no CPT | KB-V1 cytotox | HT1080 IDH1KD tx | KB-3-1 tox | HT1080NT lethal | DT40 TDP1 CPT
CCCN(Cc1cc2cccc(C)c2[nH]c1=O)C(=O)c1cccc(OC)c1 | 16µM* | ? | -20% | i | -2% | ?
O=C(c1ccc2c(c1)OCCO2)N1CCN(c2ccccn2)CC1 | 8% | i | 26% | i | 22% | 0%
Cc1cc(NC(=O)c2noc3c2CCCC3)no1 | -17% | ? | -1% | i | 11% | -6%
NNC(=O)c1cc(O)c(O)c(O)c1 | ? | i | ? | i | -11% | 15µM*
Cn1c(NCc2ccccc2F)nc2cc(-c3cccc(C(F)(F)F)c3)sc2c1=O | 15µM* | i | 29% | i | 26% | 13µM*
CC1CC(c2ccccc2)n2nc(NC(=O)c3ccco3)nc2N1 (configuration not stated) | -4% | i | 7% | i | 8% | 2%
Cc1ccc(-n2cc(C(=O)c3ccccc3O)cn2)cc1 | ? | i | -8% | i | 2% | -22%
COC(=O)Cn1c(=NC(=O)CCS(=O)(=O)c2ccccc2)sc2c(OC)ccc(OC)c21 | ? | i | 20% | i | 7% | 21µM*
CC(C)(C)c1ccc(Oc2ccc(NC(=O)c3cccs3)cn2)cc1 | ? | ? | 12µM* | ? | 15µM* | ?
CCOC(=O)C1CCN(C(=O)c2ccccc2NC(=O)c2ccc(Cl)cc2)CC1 | 23µM* | i | -2% | i | 4% | ?
COc1ccc(C(=O)Nc2cc(OC)cc3cccnc23)cc1 | ? | i | -3% | i | -2% | ?
COc1ccc(/C=C2\CCc3ccccc3C2=O)cc1CN1CCOCC1 | ? | ? | ? | i | ? | ?
COc1ccccc1CNC(=O)CCc1c(C)nn(-c2ccc(N3CCCCC3)nn2)c1C | 26µM* | · | · | · | · | ?
CCOC(=O)c1c(C)oc2c1C(=O)c1ccccc1C2=O | 4.1µM* | i | 5% | ? | 2% | 4.6µM*
N#CC(c1ccccc1)c1ccc(C(=O)c2ccc(F)cc2)cc1 (configuration not stated) | 23µM* | ? | -21% | i | -12% | -56%
CON(C)c1nc(OCCNC(=O)OCc2ccc(Cl)cc2Cl)nc(N(C)C)n1 | 8.2µM* | ? | 5% | i | 4% | 16µM*
CCc1ccc(CNC(=O)C2CCN(S(=O)(=O)N3CCC4(CC3)OCCO4)CC2)cc1 | -29% | i | 10% | i | 3% | ?
COc1ccc(OCCN2CCC(C(=O)NC(c3ccccc3)c3ccc4ccccc4n3)CC2)cc1 (configuration not stated) | ? | i | ? | ? | ? | ?
Cn1c(-c2ccccc2)cc(=NNS(C)(=O)=O)c2cc(S(=O)(=O)O)ccc21 | -3% | i | -1% | i | 3% | 0%
CC(=O)N1CCC(N(CCCOC(C)C)C(=O)Nc2ccc(Cl)cc2)CC1 | -17% | i | -11% | i | -7% | -15%
Cn1c2ccccc2c(=O)c2cc(C#Cc3ccccn3)ccc21 | ? | i | 10% | i | 15% | -18%
COc1cc(C(=O)NCCCCCCNC(=O)c2cc(OC)c(OC)c(OC)c2)cc(OC)c1OC | 1% | i | 11% | i | 10% | 11%
Cc1ccc(C(=O)N2[C@@H]3CN(C)C(=O)[C@@]2(C)[C@H]2C(=O)N(C)C(=O)[C@@H]32)cc1 | -19% | i | 10% | i | 22% | 1%
CC1(C)CC(N2CCN(c3ccccc3)CC2)=CC(=[N+]2CCCC2)C1 | 0.23µM* | i | 14µM* | 12µM* | 1.1µM* | 0.18µM*
O=C(NCCc1ccccc1)C1CCN(Cc2cccc3ccccc23)CC1 | ? | i | -30% | i | ? | ?
SMILES | DT40 TDP1 no CPT | KB-V1 cytotox | HT1080 IDH1KD tx | KB-3-1 tox | HT1080NT lethal | DT40 TDP1 CPT
O=C(c1ccccc1)C(I)(I)N1CCOCC1 | ? | i | · | ? | · | -25%
COc1cc(S(=O)(=O)N2CCOCC2)ccc1NC(=O)COC(=O)c1ccc(Cl)nc1 | 1% | i | 0% | i | 7% | 4%
CCOC(=O)c1ccc2ncc(C(=O)OCC)c(NCCN3CCOCC3)c2c1 | ? | i | 9% | i | 5% | ?
Cc1ccc(Oc2ncccc2C(=O)NC2CCSC2=O)cc1 (configuration not stated) | -3% | i | 2% | i | -1% | 7%
CCN(CC)c1ccc(C(=O)OCC(=O)Nc2cccc(S(=O)(=O)NC3=NCCCCC3)c2)cc1 | 18µM* | 21µM* | 9% | ? | 2% | ?
Cn1ncc([N+](=O)[O-])c1C(=O)n1nnc2ccccc21 | 6% | ? | 10% | ? | 16% | -26%
COc1ccc(NS(=O)(=O)c2ccc(SC)cc2)c(OC)c1 | ? | 18µM* | -17% | i | -16% | -27%
CCC(C)c1ccc(NC(=O)C2CCN(c3ncccn3)CC2)cc1 (configuration not stated) | ? | 18µM* | -13% | ? | ? | ?
O=C(N/N=C/c1cccc(O)c1)c1ccc(-n2cnnn2)cc1 | ? | i | -1% | i | -14% | -1%
CC(C)c1ccc(OCc2ccc(C(=O)N3CCN(c4ccccn4)CC3)cc2)cc1 | 21µM* | ? | ? | ? | ? | ?
O=S(=O)(c1ccccc1)N1CCC2(CCN(Cc3ccncc3)CC2)CC1 | 21µM* | · | · | · | · | ?
COC(=O)C1=C(C)N(CC2CC2)C(=NCc2cc(OC)c(OC)c(OC)c2)N[C@H]1c1ccccc1 | 23µM* | i | 8% | i | 5% | ?
CSc1ccc(/C=C2\C=Cc3cc([N+](=O)[O-])ccc32)cc1 | 16µM* | i | · | ? | · | 11µM*
Cc1cccc(NC(=O)C2CCN(c3nccc(C)n3)CC2)c1 | 0% | 15µM* | 5% | i | 6% | -3%
CCCCC(=O)OC1=C(C(=O)c2ccccc2)N(CCC)S(=O)(=O)c2ccccc21 | 2.9µM* | ? | · | ? | · | 3.3µM*
O=C(OC(c1ccccc1)c1nccc2ccccc12)c1cc([N+](=O)[O-])cc([N+](=O)[O-])c1 (configuration not stated) | 21µM* | 8.2µM* | -14% | i | -10% | 15µM*
CCCCOc1ccc(C(=O)N/C(=C\c2cccc([N+](=O)[O-])c2)C(=O)OCCC)cc1 | -5% | i | -2% | i | -24% | 0%
COc1ccc(S(=O)(=O)Nc2ccccc2C(=O)N2CCOCC2)cc1C | -10% | i | 3% | i | ? | -3%
